Assay [1] is described as follows: P. berghei load reduction in hepatocytes – cell-based, HepG2, luciferase luminescence, HepG2 viability, primary screen (AID 624349; in the data active = parasite load remaining mostly below about 12%, no sharp cut-off; inactive = mostly above about 10%;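 note: 100% = mean of DMSO negative control wells on the same plate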). The following applies: P. berghei liver stage in HepG2, luciferase luminescence, concentration not given here; parasite load remaining: stronger effect = lower value; viability: measured here: HepG2 viability without parasites.
The nature of assay [2]: EMT-state selective cytotoxicity in co-culture – imaging, PC-3E GFP, TEM4-18 mCherry, primary screen (AID 1345086).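 For all read-outs here: cells exposed to compound for 72 h before imaging.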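 For red/green cell ratio (normalised): normalised mesenchymal count divided by normalised epithelial count so high means epithelial killing.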 Particulars: PC-3E GFP / TEM4-18 mCherry co-culture, imaging cell counts, at 1 µM; for red/green cell ratio (normalised): actives lie on both sides, counts scaled to control wells, 1 = unselective.
Assay [3] is described as follows: viability loss with induced miR-34 in A549 – imaging, A549 dox-inducible miR-34, nuclei and caspase counts, primary screen (AID 1347080;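 active = compounds whose cell count with miR-34 switched on is under 0.7 times the count with it off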). Particulars: A549 miR-34 inducible, Hoechst nuclei count, 48 h.
Assay [4] deals with NAD(+) hydrolase SARM1 (Homo sapiens) (UniProt Q6SZW1). The assay is described as follows: blocking NAD cleavage by SARM1 SAM-TIR – cell lysate, NAD-Glo luminescence (AID 1508614;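 active = compound whose remaining NAD level is above about 45 nM, limit read from the data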;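 note: higher remaining NAD means stronger inhibition of SARM1 NADase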). Particulars: SAM-TIR HEK293T lysate NADase, at 1 µM, stronger effect = higher value.
The target of assay [5] is Mitogen-activated protein kinase 7 (Homo sapiens) (UniProt Q13164). The assay is described as follows: Gal4-ERK5 driven luciferase induction – cell-based, HTS, primary screen (AID 1508626;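 active = luciferase signal above three times the same-plate solvent-only control wells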;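 note: luciferase driven by Gal4-ERK5 fusion binding five Gal4 sites before minimal TATA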). Particulars: HeLa Gal4-ERK5 transactivation, 18 h, at 5 µM, stronger effect = higher value.
Assay [6] is described as follows: blockers of polyQ-driven CASP3 activation – cell-based (AID 1583). Particulars: polyglutamine-induced caspase-3 activation, cell assay; stronger effect = higher value;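 tested at 10 µM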.
The nature of assay [7]: yeast 75Q aggregation reduction – 75Q-TubU reporter (AID 1593). Particulars: Yeast 75Q polyglutamine aggregation reporter.
Assay [8] in a line: restoration of touch response, mutant HTT neurons – whole organism, C. elegans mechanosensory neurons, N-terminal huntingtin (AID 1599). Particulars: C. elegans polyQ-huntingtin mechanosensory neurons, stronger effect = higher value.
Assay [9] is described as follows: blockers of cytochrome c efflux from mitochondria – biochemical, purified mitochondria (AID 1603).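 Note: mouse liver mitochondria challenged with calcium chloride; signal normalized to the plate average as 100%.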 Particulars: stronger effect = lower value.
Assay [10] in a line: polyglutamine aggregate formation blockers (AID 1604). The following applies: polyglutamine-induced protein aggregation inhibition assay; stronger effect = higher value; tested at 2.5 µM.
A short description of assay [11]: glutamate transport activators, MN-1 cells, MN-1 cell line (AID 1612).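 Note: tested at 1 µM final; 0% = mean of DMSO vehicle wells on each plate; positive means more glutamate uptake than control and negative means less.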 Particulars: MN-1 motor neuron cells, stronger effect = higher value.
A short description of assay [12]: GFP-Q80 aggregate reduction, neuronal-like cells, cell-based, NGF-treated PC12, GFPQ80 (AID 1614).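 Note: lower means fewer inclusions and 0 means no inclusions at all.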 Particulars: PC12 NGF-treated GFP-polyQ80 inclusion reduction.
The nature of assay [13]: 75Q-TubH aggregate inhibition, S. cerevisiae, yeast (AID 1616). The following applies: S. cerevisiae 75Q-TubH polyglutamine aggregation suppression; stronger effect = higher value.
[14] abbreviates: measured here: epithelial PC-3E GFP cell survival.
The mark [15] stands for this setting: measured here: mesenchymal TEM4-18 mCherry cell survival.
Where [16] appears, read: stronger effect = lower value, cell number ratio, induced over uninduced.
The mark [17] stands for this setting: measured here: relative caspase fold change +Dox/-Dox.
[18] abbreviates: measured here: total cells with miR-34 induction, stronger effect = lower value.
[19] abbreviates: measured here: total cells without miR-34 induction.

Results on 8 compounds are retold here after PubChem BioAssay.

Several values for one entry are separate records, joined by “and”; a condition that tells them apart may be missing. Equal values may be shown once. For part of these data: Entries with a potency or affinity are not part of this list. Activity calls are given as the source filed them.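 Rule for the calls, unless noted: active = compounds killing one labelled cell type while sparing the other, by normalised counts and ratio limits, not self-fluorescent; inactive = the rest.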

Sequence of Mitogen-activated protein kinase 7 (Homo sapiens) (Q13164 whole entry, looked up, the tested form may be a part): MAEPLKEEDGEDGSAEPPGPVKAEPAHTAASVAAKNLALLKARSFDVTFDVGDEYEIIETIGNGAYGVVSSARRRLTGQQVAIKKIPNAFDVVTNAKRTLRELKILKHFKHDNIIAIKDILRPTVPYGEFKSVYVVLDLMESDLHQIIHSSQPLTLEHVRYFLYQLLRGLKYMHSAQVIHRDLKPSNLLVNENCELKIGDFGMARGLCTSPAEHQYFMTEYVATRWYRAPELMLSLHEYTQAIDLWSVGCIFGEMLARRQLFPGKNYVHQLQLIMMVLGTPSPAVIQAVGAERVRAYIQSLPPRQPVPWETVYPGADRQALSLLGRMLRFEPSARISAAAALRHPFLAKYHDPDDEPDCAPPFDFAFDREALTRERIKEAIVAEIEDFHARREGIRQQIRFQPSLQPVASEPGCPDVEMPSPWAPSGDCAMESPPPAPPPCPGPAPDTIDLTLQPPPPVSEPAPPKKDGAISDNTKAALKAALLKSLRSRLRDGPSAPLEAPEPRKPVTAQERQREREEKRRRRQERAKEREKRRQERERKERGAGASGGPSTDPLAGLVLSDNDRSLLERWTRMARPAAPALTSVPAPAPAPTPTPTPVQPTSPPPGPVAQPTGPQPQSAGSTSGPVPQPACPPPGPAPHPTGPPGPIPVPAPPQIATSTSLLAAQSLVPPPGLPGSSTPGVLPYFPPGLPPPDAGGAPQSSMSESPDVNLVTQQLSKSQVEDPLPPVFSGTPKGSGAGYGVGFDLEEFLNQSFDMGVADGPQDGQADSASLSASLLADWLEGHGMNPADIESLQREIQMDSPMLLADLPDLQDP
Sequence of NAD(+) hydrolase SARM1 (Homo sapiens) (Q6SZW1 whole entry, looked up, the tested form may be a part): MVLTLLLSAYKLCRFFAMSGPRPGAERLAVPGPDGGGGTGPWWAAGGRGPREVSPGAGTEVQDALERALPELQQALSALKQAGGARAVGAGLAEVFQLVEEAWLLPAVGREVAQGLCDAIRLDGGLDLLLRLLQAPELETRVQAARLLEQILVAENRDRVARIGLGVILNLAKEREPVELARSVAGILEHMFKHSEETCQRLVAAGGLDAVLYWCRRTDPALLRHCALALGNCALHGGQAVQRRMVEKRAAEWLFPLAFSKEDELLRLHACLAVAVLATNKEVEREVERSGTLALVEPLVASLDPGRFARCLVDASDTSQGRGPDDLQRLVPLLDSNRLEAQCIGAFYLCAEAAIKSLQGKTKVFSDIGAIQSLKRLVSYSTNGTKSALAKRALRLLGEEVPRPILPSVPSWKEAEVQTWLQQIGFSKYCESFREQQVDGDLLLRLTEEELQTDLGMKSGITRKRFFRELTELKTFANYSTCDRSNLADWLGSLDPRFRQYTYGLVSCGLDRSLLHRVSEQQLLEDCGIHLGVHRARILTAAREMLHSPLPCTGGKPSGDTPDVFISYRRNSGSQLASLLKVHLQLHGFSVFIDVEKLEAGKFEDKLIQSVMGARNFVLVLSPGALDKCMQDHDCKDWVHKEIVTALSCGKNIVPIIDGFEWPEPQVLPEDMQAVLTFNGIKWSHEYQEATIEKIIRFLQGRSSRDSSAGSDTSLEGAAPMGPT

Usually viability stands for a read-out of living cells in per cent, often relative to untreated cells. Regarding `CC(=O)Nc1ccc(S(=O)(=O)c2ccc(NC(C)=O)cc2)cc1`, in [1], the parasite load remaining is 52.4% (inactive). The viability in assay [1] turned out to be 147%. In addition, in [2], the red/green cell ratio (normalised) is 0.78 (inactive). Further, the normalised cell number in [2] (setting [14]) was 1.22; in assay [2] (setting [15]), 0.95. The fold change was 0.909 (inactive) in assay [3] (setting [16]) and 4.36 in [3] (setting [17]). Also, the cell count in assay [3] (setting [18]) came out at 10600; in assay [3] (setting [19]), 11700. Moreover, the remaining NAD in assay [4] is 25 nM (inactive). Moreover, the luciferase signal in assay [5] is 44 AU (inactive).
Consider `C[C@H]1CC2C3CCC4=CC(=O)C=C[C@]4(C)[C@@]3(F)[C@@H](O)C[C@]2(C)[C@@]1(O)C(=O)COP(=O)(O)O` (stereo partly drawn), for which the red/green cell ratio (normalised) in assay [2] was 1.28 (inactive). The results for the normalised cell number in [2] (setting [14]) and in assay [2] (setting [15]) were 1.37 and 1.75, respectively. In addition, the fold change is 0.873 (inactive) in assay [3] (setting [16]) and 1.02 in assay [3] (setting [17]). The cell count worked out at 6310 in assay [3] (setting [18]) and 7220 in assay [3] (setting [19]). The luciferase signal in assay [5] was 92 AU (inactive).
Usually inhibition stands for the change of the read-out against control, counted positive when it falls. In the case of `CC(C)[C@@H]1CC[C@@H](C)C[C@H]1O`, the inhibition in assay [6] was 18.8%. The score in assay [7] came out at 1.2. This compound also came in with a rescue above control in [8] of 5.72. Moreover, in [9], the cytochrome c release ratio was found to be 0.66. Besides, the inhibition of aggregation in assay [10] came out at 80.3%. The compound further yielded a glutamate uptake change in [11] of 2.2%. For the same compound, the inclusion score in [12] stood at 1. Moreover, the aggregation suppression score in [13] was found to be 1.36. In addition, the parasite load remaining in [1] was 176% (inactive) and 64.4% (inactive). The viability in assay [1] was 87.7% and 95.6%. Besides, the red/green cell ratio (normalised) in [2] was 0.86 (inactive). Also, the normalised cell number in assay [2] (setting [14]) was determined as 0.91; in [2] (setting [15]), 0.79. Besides, the fold change in assay [3] (setting [16]) is 0.95 (inactive); in [3] (setting [17]), 2.52. In addition, the cell count in assay [3] (setting [18]) stood at 12500; in assay [3] (setting [19]) it was 13100. For the same compound, the remaining NAD in assay [4] was 10 nM (inactive). Moreover, the luciferase signal in assay [5] is 44 AU (inactive).
For the compound `O=C(CNC(=O)c1ccc(Cl)cc1)NO`, the parasite load remaining in assay [1] was 45.5% (inactive). Moreover, in assay [1], the viability turned out to be 106%. The red/green cell ratio (normalised) in [2] is 0.95 (inactive). Also, the normalised cell number was 1.13 in [2] (setting [14]) and 1.08 in assay [2] (setting [15]). For the same compound, the values for the fold change in assay [3] (setting [16]) and in assay [3] (setting [17]) were 0.961 (inactive) and 3.28, respectively. Moreover, the cell count in [3] (setting [18]) came out at 12100; in [3] (setting [19]), 12600. Moreover, the remaining NAD in assay [4] is 10 nM (inactive). For the same compound, the luciferase signal in [5] was 60 AU (inactive).
As to `C=CCCCCCCCCC(=O)[O-].C=CCCCCCCCCC(=O)[O-].[Zn+2]`, the parasite load remaining in [1] is 88.8% (inactive). In assay [1], the viability came out at 94.5%. The red/green cell ratio (normalised) in assay [2] is 1.08 (inactive). Further, the normalised cell number in assay [2] (setting [14]) came to 0.98; in assay [2] (setting [15]), 1.05. Further, the fold change is 0.86 (inactive) in assay [3] (setting [16]) and 4.55 in assay [3] (setting [17]). Besides, the cell count in assay [3] (setting [18]) was 11700; in [3] (setting [19]) it was 13600. For the same compound, the remaining NAD in assay [4] was 10 nM (inactive). The luciferase signal in assay [5] is 48 AU (inactive).
`CC1(C)O[C@@H]2CC3C4C[C@H](F)C5=CC(=O)C=CC5(C)C4C(O)CC3(C)[C@]2(C(=O)CO)O1` (stereo partly drawn) yielded an inhibition in [6] of 7.08%. Moreover, the score in [7] is 1.24. In assay [8], this compound showed a rescue above control of 14.2. In assay [9], the cytochrome c release ratio is 1.01. In assay [10], this compound had an inhibition of aggregation of 73%. The glutamate uptake change in assay [11] was found to be 41.4%. In assay [12], this compound gave an inclusion score of 2. For the same compound, the aggregation suppression score in assay [13] is 0.735. In addition, the parasite load remaining in [1] was 131% (inactive) and 75.5% (inactive). Also, the viability in assay [1] was 60.7% and 91.7%. Moreover, in assay [2], the red/green cell ratio (normalised) is 1.23 (inactive). Moreover, the normalised cell number in assay [2] (setting [14]) stood at 1.12; in assay [2] (setting [15]), 1.38. The fold change was 0.878 (inactive) in assay [3] (setting [16]) and 1.79 in [3] (setting [17]). In addition, the results for the cell count in assay [3] (setting [18]) and in [3] (setting [19]) were 7120 and 8110, respectively.
Regarding `O=C1/C(=C/c2cccs2)CCC/C1=C\c1cccs1`, the red/green cell ratio (normalised) in assay [2] was 1 (inactive). Further, the normalised cell number in assay [2] (setting [14]) turned out to be 0.96; in [2] (setting [15]), 0.97. Also, the fold change in [3] (setting [16]) is 0.964 (inactive); in [3] (setting [17]) it was 1.06. Further, the cell count in assay [3] (setting [18]) is 7510; in assay [3] (setting [19]), 7800. Further, in [4], the remaining NAD was 10 nM (inactive).
Regarding `CC(=O)Nc1ccc(OC(C)=O)cc1`, in [2], the red/green cell ratio (normalised) was 0.87 (inactive). For the same compound, the normalised cell number worked out at 1.25 in assay [2] (setting [14]) and 1.09 in assay [2] (setting [15]). Further, the fold change was 0.883 (inactive) in assay [3] (setting [16]) and 1.21 in assay [3] (setting [17]). The cell count came to 8510 in [3] (setting [18]) and 9640 in assay [3] (setting [19]). For the same compound, the remaining NAD in [4] is 10 nM (inactive).
